For 35 compounds, viability index results are on record in the supplement of paper PMC4723716.

Molecules are shown by their SMILES. ± gives the uncertainty stated by the source. Over roughly 9,900 compounds, “viability index relative to DMSO control” has its median near 1; the lowest 2% begin near 0.85. The list comes from a sample in which the lowest values are over-represented; it also holds similar structures and randomly drawn compounds.

The test system of the experiment is Plasmodium falciparum NF54 stage V gametocytes. The experiment in a line: viability index relative to DMSO control (fraction); higher = less gametocyte killing. The settings on record: 2.5 µM, incubation time: 72 h. The gist of the method: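 Stage V gametocytes of P. falciparum NF54 were held in serum-free screening medium at 0.75% gametocytemia and 1.25% hematocrit, 10 µl per well of a 1,536-well plate, and exposed to compound at 2.5 µM for 72 hr at 37°C under low oxygen. A 3 µl mix of 2.5 µM MitoTracker Red CMXRos with 0.13% saponin was then added for one to two hours, after which one field per well was imaged and red particles of 20–70 µm2 were counted. The viability index equals this count divided by the plate mean from wells given solvent alone.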

The mark [1] stands for this setting: library set: Broad Institute DOS.
The mark [2] stands for this setting: library set: Broad Institute Blood Stage.

Take `COCC#Cc1ccc([C@@H]2[C@H](CO)N3C(=O)CN(C(=O)CN4CCOCC4)C[C@@H]23)cc1`: under setting [1], the viability index turned out to be 1.02 ± 0.05.

Regarding `C[C@@H](NC(=O)C[C@H]1C=C[C@@H](NS(=O)(=O)c2cccc(F)c2)[C@H](CO)O1)c1ccccc1`, the viability index under setting [1] amounted to 1.17 ± 0.04.

With `O=C(N[C@@H]1CC[C@H](CC(=O)N2CCOCC2)O[C@H]1CO)c1cccc(F)c1`, the viability index under setting [1] came to 1.07 ± 0.062.

Under setting [1], `O=C(Nc1ccccc1)N1CC(=O)N2[C@H](CO)[C@@H](c3ccc(C#CC4CCCCC4)cc3)[C@@H]2C1` returned a viability index of 1.04 ± 0.086.

With `COCC(=O)N1CC[C@@]2(CC1)CN([C@@H](CO)c1c2c2ccc(OC)cc2n1C)C(=O)c1ccccn1`, the viability index under setting [1] is 1.02 ± 0.1.

In turn, `CO[C@@H]1CN(C)C(=O)c2cc(NS(=O)(=O)CC(F)(F)F)ccc2OC[C@H](C)NC[C@@H]1C` displayed a viability index under setting [1] of 1.05 ± 0.059.

Take `O=C(NCC[C@@H]1CC[C@@H](NS(=O)(=O)Cc2ccccc2)[C@@H](CO)O1)C1CCCCC1`: the viability index under setting [1] worked out at 0.968 ± 0.15.

For the compound `CN(C)C(=O)C[C@@H]1C=C[C@H](NC(=O)c2ccc(F)cc2)[C@@H](CO)O1`, the viability index under setting [1] stood at 1.11 ± 0.097.

Turning to `C[C@H](CO)N1C[C@H](C)[C@@H](CN(C)C(=O)Nc2ccc(C(F)(F)F)cc2)Oc2ccc(NS(=O)(=O)c3ccc(Cl)cc3)cc2CC1=O`, under setting [1], the viability index amounted to 0.917 ± 0.088.

Regarding `C[C@@H]1CN([C@H](C)CO)C(=O)c2cccc(NC(=O)c3nc4ccccc4s3)c2O[C@H]1CN(C)C(=O)Nc1ccc2c(c1)OCO2`, the viability index under setting [1] is 0.9047 ± 0.0069.

In the case of `C[C@@H]1CN([C@H](C)CO)C(=O)c2cccc(NC(=O)NC3CCCCC3)c2O[C@@H]1CN(C)Cc1ccc(C(F)(F)F)cc1`, the viability index under setting [1] is 0.977 ± 0.071.

Compound `C[C@@H]1CN([C@@H](C)CO)C(=O)c2cccc(NC(=O)C3CC3)c2O[C@@H]1CN(C)C(=O)Nc1ccc(C(F)(F)F)cc1` registered a viability index under setting [2] of 0.594 ± 0.06.

With `C[C@H](CO)N1C[C@H](C)[C@@H](CN(C)C(=O)Nc2ccc3c(c2)OCO3)Oc2ccc(NC(=O)Nc3ccc(C(F)(F)F)cc3)cc2CC1=O`, the viability index under setting [2] was 0.755 ± 0.061.

`C[C@H](CO)N1C[C@H](C)[C@H](CN(C)C(=O)Nc2ccc(C(F)(F)F)cc2)Oc2ccc(NS(=O)(=O)c3ccc(Cl)cc3)cc2CC1=O` had a viability index under setting [1] of 1.009 ± 0.0083.

Regarding `Cc1ccc(S(=O)(=O)Nc2cccc3c2O[C@H](CN(C)C(=O)Nc2ccc(C(F)(F)F)cc2)[C@@H](C)CN([C@H](C)CO)C3=O)cc1`, under setting [1], the viability index came out at 1.02 ± 0.029.

Consider `C[C@@H]1CN([C@@H](C)CO)C(=O)c2cccc(NC(=O)c3nc4ccccc4s3)c2O[C@H]1CN(C)C(=O)Nc1ccc(C(F)(F)F)cc1`, for which, under setting [2], the viability index turned out to be 0.811 ± 0.058.

`C[C@H](CO)N1C[C@H](C)[C@@H](CN(C)C(=O)Nc2ccc3c(c2)OCO3)Oc2c(NC(=O)c3nc4ccccc4s3)cccc2C1=O` returned a viability index under setting [1] of 1.01 ± 0.041.

On to `C[C@@H]1CN([C@H](C)CO)C(=O)c2cccc(NC(=O)NC3CCCCC3)c2O[C@H]1CN(C)Cc1ccc(C(F)(F)F)cc1`, for which the viability index under setting [1] was 1.01 ± 0.083.

On to `C[C@@H]1CN([C@@H](C)CO)C(=O)c2cccc(NC(=O)NC3CCCCC3)c2O[C@@H]1CN(C)Cc1ccc(C(F)(F)F)cc1`, for which, under setting [1], the viability index came out at 0.813 ± 0.08.

With `Cc1ccc(S(=O)(=O)Nc2cccc3c2O[C@@H](CN(C)C(=O)Nc2ccc(C(F)(F)F)cc2)[C@@H](C)CN([C@H](C)CO)C3=O)cc1`, the viability index under setting [1] amounted to 1.08 ± 0.061.

`O=C(Nc1ccccc1F)N1CC(=O)N2[C@@H](CO)[C@H](c3ccc(-c4cccnc4)cc3)[C@@H]2C1` had a viability index under setting [1] of 1.08 ± 0.028.

Take `Cc1noc(C)c1NC(=O)N(C)C[C@@H]1OCc2cnnn2CCCC(=O)N([C@H](C)CO)C[C@@H]1C`: under setting [1], the viability index was determined as 1.09 ± 0.08.

Under setting [1], `CO[C@@H]1CN(C)C(=O)c2ccc(NC(=O)NC(C)C)cc2OC[C@@H](C)N(Cc2ccc(-c3ccccn3)cc2)C[C@H]1C` displayed a viability index of 1.03 ± 0.023.

The compound `COCC(=O)Nc1ccc2c(c1)C(=O)N(C)[C@@H]1CC[C@H](CC(=O)N3CCc4ccccc4C3)O[C@@H]1CO2` returned a viability index under setting [1] of 1.0023 ± 0.00098.

Turning to `C/C=C/c1ccc([C@H]2[C@H]3CNC[C@@H]2N3S(=O)(=O)c2ccccc2C)cc1`, under setting [1], the viability index is 1.04 ± 0.027.

Under setting [2], `C[C@H]1CN([C@@H](C)CO)C(=O)c2c(c3ccccc3n2C)-c2ccccc2CO[C@H]1CN(C)S(=O)(=O)c1ccc(F)cc1` gave a viability index of 0.929 ± 0.041.

`C[C@H]1CN([C@@H](C)CO)C(=O)c2c(c3ccccc3n2C)-c2ccccc2CO[C@H]1CN(C)S(=O)(=O)c1ccc(Cl)cc1` showed a viability index under setting [2] of 0.738 ± 0.023.

`Cc1ccc(S(=O)(=O)N(C)C[C@@H]2OCc3ccccc3-c3c(n(C)c4ccccc34)C(=O)N([C@@H](C)CO)C[C@@H]2C)cc1` came in with a viability index under setting [2] of 0.728 ± 0.062.

Compound `C[C@H](CO)N1C[C@H](C)[C@H](CN(C)S(=O)(=O)c2ccc(C#N)cc2)OCc2ccccc2-c2c(n(C)c3ccccc23)C1=O` showed a viability index under setting [2] of 1.01 ± 0.03.

`C[C@H](CO)N1C[C@H](C)[C@H](CN(C)S(=O)(=O)c2ccc(F)cc2)OCc2ccccc2-c2c(n(C)c3ccccc23)C1=O`: the viability index under setting [2] was 0.942 ± 0.045.

For the compound `COc1ccc(S(=O)(=O)N(C)C[C@@H]2OCc3ccccc3-c3c(n(C)c4ccccc34)C(=O)N([C@@H](C)CO)C[C@@H]2C)cc1`, the viability index under setting [2] was 0.936 ± 0.044.

In turn, `CCNC(=O)C[C@@H]1CC[C@H]2[C@@H](COC[C@H](O)CN2C(=O)c2ccccn2)O1` had a viability index under setting [1] of 1.14 ± 0.062.

On to `COc1cccc(C#Cc2ccc3c(c2)O[C@@H](CN(C)C(=O)CN2CCOCC2)[C@@H](C)CN([C@H](C)CO)S3(=O)=O)c1`, for which the viability index under setting [1] turned out to be 0.966 ± 0.13.

Consider `C[C@@H]1CCCCO[C@H](CN(C)Cc2ccc(C(=O)O)cc2)[C@@H](C)CN([C@@H](C)CO)C(=O)c2cc(N(C)C)ccc2O1`, for which the viability index under setting [1] came to 1.07 ± 0.11.

For the compound `COCC#Cc1ccc([C@@H]2[C@@H](CO)N3C(=O)CN(C(=O)c4ccncc4)C[C@H]23)cc1`, the viability index under setting [1] turned out to be 1.12 ± 0.087.
